In all, about 200,000 compounds went through this assay and about 520 (0.26%) were called active. This is one part of a sample in which actives are shown more often than they occur. A number with no mark means an inactive call.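 How the source made its calls: active means tissue-nonspecific alkaline phosphatase inhibition above about 50% at 20 µM in the single-dose screen (limit read from the data); inactive means the rest.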
Molecular target: Alkaline phosphatase, tissue-nonspecific isozyme (Homo sapiens) (UniProt P05186)
Sequence (P05186 whole entry, looked up): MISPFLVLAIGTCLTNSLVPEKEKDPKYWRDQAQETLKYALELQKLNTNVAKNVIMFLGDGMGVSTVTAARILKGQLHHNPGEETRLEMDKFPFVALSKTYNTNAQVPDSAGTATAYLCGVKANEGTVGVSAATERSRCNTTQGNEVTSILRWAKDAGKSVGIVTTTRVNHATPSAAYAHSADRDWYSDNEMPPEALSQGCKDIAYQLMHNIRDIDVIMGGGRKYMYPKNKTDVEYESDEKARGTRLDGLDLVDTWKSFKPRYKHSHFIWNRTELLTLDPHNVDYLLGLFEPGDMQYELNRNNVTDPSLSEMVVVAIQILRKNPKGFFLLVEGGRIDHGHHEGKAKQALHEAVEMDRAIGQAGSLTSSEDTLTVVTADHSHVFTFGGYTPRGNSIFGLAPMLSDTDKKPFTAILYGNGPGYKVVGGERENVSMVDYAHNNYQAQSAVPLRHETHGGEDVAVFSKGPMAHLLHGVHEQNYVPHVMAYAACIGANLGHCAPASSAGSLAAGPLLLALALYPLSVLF
Assay: blockers of alkaline phosphatase TNAP activity – biochemical, luminescent, no phosphate acceptor, uHTS, primary screen (AID 1012);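 further: 0% = DMSO negative control and 100% = EDTA positive control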
Conditions: purified TNAP, CDP-star luminescence, 30 min; at 20 µM; stronger effect = higher value

First: CCC(=NCc1ccco1)c1c(O)n(Cc2ccccc2)c(=O)[nH]c1=O
Second: CN(C)CCCN=Cc1c(O)n(Cc2ccco2)c(=O)[nH]c1=O
The inhibition of the first is higher: -5.5% for the first, -20.3% for the second.

First: O=C(OCCN1CCOCC1)C1(c2ccccc2)CCCC1
Second: O=C(NCC(c1cccnc1)N1CCN(c2ccccc2)CC1)Oc1ccccc1 (stereo not given)
The inhibition of the first is higher: -3% for the first, -8.6% for the second.

With `O=C(N/N=C/c1c(O)n(Cc2ccccc2)c(=O)[nH]c1=O)c1ccccc1` the inhibition was 94.3% (active).

From PubChem BioAssay AID1012 (Sanford-Burnham Center for Chemical Genomics, 2008)
